# Measurements published in ChEMBL document CHEMBL1961873, “Compounds: GSK PKIS; Assays: Nanosyn kinase panel” (2012).
# Key:
# [1] = target: T1, Inhibitor of nuclear factor kappa-B kinase subunit epsilon (Homo sapiens) (UniProt Q14164); details: at 1 µM;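 note: reported values are averaged percent inhibition figures against human IKKε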
# T1 sequence (whole entry): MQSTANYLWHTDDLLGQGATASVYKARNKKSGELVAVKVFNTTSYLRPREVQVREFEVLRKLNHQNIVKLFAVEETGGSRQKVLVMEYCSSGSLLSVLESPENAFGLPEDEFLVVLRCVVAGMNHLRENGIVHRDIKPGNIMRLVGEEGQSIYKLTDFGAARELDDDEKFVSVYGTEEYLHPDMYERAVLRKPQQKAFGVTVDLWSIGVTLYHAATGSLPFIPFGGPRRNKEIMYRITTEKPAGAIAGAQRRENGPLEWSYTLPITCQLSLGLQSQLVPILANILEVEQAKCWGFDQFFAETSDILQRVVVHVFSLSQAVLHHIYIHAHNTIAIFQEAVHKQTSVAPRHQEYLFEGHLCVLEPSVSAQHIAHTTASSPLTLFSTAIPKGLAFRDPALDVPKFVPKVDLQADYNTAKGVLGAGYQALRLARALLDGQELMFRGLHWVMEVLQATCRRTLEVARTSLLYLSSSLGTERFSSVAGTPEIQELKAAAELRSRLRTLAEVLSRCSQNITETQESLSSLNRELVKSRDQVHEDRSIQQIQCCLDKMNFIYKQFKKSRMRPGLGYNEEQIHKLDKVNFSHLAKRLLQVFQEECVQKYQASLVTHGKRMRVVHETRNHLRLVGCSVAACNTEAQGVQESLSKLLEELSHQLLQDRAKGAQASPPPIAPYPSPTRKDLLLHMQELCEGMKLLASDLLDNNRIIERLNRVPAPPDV
# [2] = target: T2, Serine/threonine-protein kinase Nek1 (Homo sapiens) (UniProt Q96PY6); details: at 0.1 µM
# T2 sequence (whole entry): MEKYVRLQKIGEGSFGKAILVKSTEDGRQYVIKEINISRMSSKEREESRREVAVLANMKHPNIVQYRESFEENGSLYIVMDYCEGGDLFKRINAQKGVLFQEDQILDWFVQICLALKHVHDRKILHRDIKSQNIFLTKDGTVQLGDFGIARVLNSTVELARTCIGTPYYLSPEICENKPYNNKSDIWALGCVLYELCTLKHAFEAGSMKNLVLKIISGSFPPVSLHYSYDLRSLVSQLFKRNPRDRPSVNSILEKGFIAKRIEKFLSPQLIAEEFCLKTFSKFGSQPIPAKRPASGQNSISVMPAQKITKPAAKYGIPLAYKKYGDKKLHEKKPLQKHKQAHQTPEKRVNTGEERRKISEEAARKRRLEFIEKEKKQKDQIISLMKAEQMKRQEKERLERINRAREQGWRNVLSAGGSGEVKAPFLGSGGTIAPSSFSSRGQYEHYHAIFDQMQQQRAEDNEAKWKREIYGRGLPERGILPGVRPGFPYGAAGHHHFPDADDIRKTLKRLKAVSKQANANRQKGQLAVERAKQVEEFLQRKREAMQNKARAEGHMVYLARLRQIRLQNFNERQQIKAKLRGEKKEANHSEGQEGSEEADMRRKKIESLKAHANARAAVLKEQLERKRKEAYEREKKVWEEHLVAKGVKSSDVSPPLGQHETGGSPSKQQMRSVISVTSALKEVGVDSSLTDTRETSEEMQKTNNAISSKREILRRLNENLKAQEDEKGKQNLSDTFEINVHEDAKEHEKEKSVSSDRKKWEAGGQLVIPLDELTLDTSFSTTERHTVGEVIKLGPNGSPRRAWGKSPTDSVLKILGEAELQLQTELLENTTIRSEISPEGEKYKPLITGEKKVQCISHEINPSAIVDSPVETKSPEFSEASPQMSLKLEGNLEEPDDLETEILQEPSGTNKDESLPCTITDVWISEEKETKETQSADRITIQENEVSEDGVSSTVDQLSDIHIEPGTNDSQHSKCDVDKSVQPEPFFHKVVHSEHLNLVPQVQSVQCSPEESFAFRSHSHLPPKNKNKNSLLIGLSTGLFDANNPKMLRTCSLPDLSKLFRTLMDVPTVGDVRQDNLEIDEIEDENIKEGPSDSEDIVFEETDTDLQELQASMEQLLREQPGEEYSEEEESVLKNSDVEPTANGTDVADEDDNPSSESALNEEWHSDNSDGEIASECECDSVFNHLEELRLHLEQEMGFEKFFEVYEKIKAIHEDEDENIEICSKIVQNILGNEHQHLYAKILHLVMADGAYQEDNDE
# [3] = target: T2, Serine/threonine-protein kinase Nek1 (Homo sapiens); details: at 1 µM
# [4] = target: T3, Serine/threonine-protein kinase Nek2 (Homo sapiens) (UniProt P51955); details: at 0.1 µM
# T3 sequence (whole entry): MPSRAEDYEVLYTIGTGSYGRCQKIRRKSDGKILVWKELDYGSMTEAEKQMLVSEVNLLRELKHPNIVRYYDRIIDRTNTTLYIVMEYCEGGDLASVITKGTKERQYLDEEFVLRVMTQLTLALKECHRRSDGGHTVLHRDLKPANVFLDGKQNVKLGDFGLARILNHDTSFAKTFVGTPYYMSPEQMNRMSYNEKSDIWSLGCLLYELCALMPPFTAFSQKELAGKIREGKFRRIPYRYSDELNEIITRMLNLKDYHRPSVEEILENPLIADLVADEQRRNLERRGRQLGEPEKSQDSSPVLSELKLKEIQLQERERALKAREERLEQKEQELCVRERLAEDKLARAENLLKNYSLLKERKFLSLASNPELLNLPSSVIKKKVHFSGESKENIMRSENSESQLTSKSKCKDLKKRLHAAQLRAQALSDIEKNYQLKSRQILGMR
# [5] = target: T3, Serine/threonine-protein kinase Nek2 (Homo sapiens); details: at 1 µM
# [6] = target: Serine/threonine-protein kinase Nek6 (Homo sapiens) (UniProt Q9HC98); details: at 0.1 µM
# [7] = target: Serine/threonine-protein kinase Nek6 (Homo sapiens) (UniProt Q9HC98); details: at 1 µM
# [8] = target: Serine/threonine-protein kinase Nek7 (Homo sapiens) (UniProt Q8TDX7); details: at 0.1 µM
# [9] = target: Serine/threonine-protein kinase Nek7 (Homo sapiens) (UniProt Q8TDX7); details: at 1 µM
# [10] = target: T4, Serine/threonine-protein kinase Nek9 (Homo sapiens) (UniProt Q8TD19); details: at 0.1 µM
# T4 sequence (whole entry): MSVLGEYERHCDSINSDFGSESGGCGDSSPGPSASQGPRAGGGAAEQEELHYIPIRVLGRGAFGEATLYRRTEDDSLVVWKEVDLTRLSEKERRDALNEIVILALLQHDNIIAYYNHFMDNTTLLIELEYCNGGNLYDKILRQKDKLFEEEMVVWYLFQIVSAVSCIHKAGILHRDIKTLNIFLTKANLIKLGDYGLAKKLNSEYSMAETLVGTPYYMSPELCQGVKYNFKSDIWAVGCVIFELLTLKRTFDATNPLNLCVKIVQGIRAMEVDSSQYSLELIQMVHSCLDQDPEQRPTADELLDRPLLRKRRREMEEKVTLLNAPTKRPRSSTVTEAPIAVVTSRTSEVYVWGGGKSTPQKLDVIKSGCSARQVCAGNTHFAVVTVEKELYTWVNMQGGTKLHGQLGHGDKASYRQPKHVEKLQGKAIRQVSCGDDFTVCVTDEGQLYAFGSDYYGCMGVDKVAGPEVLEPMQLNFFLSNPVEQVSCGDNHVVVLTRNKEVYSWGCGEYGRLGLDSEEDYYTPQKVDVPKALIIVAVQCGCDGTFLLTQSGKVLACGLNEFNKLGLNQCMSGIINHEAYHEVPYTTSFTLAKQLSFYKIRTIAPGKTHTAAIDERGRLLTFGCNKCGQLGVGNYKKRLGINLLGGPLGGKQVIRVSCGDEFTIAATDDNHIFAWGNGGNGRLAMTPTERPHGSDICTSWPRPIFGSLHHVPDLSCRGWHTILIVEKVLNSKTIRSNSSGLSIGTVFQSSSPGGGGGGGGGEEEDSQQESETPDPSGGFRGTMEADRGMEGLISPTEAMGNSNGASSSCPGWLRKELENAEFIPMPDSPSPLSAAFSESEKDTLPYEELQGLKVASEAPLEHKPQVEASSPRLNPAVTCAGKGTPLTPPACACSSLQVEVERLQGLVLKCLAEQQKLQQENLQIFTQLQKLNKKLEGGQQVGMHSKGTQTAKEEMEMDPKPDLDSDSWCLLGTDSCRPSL
# [11] = target: T4, Serine/threonine-protein kinase Nek9 (Homo sapiens); details: at 1 µM
# [12] = target: Serine/threonine-protein kinase PLK1 (Homo sapiens) (UniProt P53350); details: at 0.1 µM
# [13] = target: Serine/threonine-protein kinase PLK1 (Homo sapiens) (UniProt P53350); details: at 1 µM
# [14] = target: T5, Dual specificity protein kinase TTK (Homo sapiens) (UniProt P33981); details: at 0.1 µM
# T5 sequence (whole entry): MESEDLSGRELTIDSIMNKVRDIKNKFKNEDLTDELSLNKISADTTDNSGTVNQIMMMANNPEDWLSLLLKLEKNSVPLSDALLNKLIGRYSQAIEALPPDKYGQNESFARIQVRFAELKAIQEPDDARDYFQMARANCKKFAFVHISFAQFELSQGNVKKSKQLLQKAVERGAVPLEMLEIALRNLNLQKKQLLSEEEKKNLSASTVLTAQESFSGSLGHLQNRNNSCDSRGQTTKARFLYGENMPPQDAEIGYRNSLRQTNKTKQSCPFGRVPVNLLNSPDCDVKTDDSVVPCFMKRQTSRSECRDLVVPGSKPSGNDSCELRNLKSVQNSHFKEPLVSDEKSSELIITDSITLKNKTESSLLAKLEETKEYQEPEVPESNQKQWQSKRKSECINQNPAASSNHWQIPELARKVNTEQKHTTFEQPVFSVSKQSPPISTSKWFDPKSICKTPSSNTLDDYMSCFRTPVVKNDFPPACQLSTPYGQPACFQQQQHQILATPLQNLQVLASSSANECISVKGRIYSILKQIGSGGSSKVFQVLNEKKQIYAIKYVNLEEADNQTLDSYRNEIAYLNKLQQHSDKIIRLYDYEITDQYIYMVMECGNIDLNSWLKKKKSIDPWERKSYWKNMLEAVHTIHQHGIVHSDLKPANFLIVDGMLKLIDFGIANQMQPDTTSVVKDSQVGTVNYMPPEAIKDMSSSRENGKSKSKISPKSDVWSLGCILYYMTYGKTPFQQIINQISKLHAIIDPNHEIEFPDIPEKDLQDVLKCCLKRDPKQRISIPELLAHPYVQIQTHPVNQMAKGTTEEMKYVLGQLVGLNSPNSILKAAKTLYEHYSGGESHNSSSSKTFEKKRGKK
# [15] = system: T6, Receptor-type tyrosine-protein kinase FLT3 (Homo sapiens), P36888 [D835Y]; details: at 1 µM
# T6 sequence (whole entry): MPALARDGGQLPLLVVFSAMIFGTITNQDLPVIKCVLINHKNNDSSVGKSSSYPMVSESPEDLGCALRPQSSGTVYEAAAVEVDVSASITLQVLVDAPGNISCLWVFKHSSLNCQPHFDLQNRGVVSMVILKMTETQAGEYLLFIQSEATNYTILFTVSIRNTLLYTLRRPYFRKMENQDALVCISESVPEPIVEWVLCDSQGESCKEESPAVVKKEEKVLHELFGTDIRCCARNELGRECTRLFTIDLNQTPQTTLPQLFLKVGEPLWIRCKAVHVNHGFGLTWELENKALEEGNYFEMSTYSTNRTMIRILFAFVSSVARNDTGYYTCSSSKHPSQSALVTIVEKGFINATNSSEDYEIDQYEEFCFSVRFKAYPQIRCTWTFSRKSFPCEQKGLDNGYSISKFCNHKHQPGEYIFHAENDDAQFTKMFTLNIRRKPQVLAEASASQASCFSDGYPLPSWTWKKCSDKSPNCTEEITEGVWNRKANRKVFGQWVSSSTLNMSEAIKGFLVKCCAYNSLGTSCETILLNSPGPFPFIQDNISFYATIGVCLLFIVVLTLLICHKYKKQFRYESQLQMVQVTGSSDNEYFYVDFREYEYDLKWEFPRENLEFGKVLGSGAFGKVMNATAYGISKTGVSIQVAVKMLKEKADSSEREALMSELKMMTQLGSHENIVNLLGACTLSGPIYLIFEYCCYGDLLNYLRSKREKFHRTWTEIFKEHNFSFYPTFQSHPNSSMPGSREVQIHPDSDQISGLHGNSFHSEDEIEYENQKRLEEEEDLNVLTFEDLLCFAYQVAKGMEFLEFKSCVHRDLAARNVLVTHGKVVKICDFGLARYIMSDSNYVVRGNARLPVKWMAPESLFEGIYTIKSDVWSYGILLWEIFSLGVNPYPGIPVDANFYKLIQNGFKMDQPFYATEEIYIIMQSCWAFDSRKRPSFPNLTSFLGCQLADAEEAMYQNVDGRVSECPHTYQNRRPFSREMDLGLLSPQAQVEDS
# [16] = target: Vascular endothelial growth factor receptor 3 (Homo sapiens) (UniProt P35916); details: at 0.1 µM
# [17] = target: Vascular endothelial growth factor receptor 3 (Homo sapiens) (UniProt P35916); details: at 1 µM
# [18] = target: Macrophage colony-stimulating factor 1 receptor (Homo sapiens) (UniProt P07333); details: at 0.1 µM
# [19] = target: Macrophage colony-stimulating factor 1 receptor (Homo sapiens) (UniProt P07333); details: at 1 µM
# [20] = target: Tyrosine-protein kinase Fyn (Homo sapiens) (UniProt P06241); details: at 0.1 µM
# Chain of Tyrosine-protein kinase Fyn (Homo sapiens) (P06241 2-537 limits assumed): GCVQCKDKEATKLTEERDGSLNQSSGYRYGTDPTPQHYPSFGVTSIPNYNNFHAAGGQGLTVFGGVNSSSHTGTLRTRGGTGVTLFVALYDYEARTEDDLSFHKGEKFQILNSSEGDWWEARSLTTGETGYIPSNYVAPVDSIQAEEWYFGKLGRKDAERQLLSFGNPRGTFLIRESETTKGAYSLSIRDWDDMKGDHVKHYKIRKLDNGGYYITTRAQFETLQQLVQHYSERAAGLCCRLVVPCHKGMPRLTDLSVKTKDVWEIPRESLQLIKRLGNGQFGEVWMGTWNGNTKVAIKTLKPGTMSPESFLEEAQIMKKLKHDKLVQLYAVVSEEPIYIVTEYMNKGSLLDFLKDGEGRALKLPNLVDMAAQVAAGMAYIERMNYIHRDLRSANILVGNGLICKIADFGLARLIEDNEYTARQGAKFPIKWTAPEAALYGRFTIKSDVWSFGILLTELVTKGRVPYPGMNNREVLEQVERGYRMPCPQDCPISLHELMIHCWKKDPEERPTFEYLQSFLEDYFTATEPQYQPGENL
# Chain of Serine/threonine-protein kinase PLK1 (Homo sapiens) (P53350 whole entry): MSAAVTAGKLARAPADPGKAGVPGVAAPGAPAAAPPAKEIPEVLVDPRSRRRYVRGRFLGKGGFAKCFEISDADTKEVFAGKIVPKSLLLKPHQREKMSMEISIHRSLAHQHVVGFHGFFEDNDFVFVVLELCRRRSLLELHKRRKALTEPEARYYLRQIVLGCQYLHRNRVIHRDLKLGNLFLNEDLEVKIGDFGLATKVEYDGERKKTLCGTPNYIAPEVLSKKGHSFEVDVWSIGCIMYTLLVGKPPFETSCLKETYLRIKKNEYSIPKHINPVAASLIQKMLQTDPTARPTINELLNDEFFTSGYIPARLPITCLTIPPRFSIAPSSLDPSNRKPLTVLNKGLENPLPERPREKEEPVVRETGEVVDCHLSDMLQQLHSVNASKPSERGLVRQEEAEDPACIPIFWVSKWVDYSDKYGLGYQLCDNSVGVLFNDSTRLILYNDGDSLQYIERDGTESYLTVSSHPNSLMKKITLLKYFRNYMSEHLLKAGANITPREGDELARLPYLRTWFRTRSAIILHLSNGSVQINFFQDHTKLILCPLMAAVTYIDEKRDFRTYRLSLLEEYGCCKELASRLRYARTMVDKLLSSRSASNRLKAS
# Chain of Vascular endothelial growth factor receptor 3 (Homo sapiens) (P35916 whole entry): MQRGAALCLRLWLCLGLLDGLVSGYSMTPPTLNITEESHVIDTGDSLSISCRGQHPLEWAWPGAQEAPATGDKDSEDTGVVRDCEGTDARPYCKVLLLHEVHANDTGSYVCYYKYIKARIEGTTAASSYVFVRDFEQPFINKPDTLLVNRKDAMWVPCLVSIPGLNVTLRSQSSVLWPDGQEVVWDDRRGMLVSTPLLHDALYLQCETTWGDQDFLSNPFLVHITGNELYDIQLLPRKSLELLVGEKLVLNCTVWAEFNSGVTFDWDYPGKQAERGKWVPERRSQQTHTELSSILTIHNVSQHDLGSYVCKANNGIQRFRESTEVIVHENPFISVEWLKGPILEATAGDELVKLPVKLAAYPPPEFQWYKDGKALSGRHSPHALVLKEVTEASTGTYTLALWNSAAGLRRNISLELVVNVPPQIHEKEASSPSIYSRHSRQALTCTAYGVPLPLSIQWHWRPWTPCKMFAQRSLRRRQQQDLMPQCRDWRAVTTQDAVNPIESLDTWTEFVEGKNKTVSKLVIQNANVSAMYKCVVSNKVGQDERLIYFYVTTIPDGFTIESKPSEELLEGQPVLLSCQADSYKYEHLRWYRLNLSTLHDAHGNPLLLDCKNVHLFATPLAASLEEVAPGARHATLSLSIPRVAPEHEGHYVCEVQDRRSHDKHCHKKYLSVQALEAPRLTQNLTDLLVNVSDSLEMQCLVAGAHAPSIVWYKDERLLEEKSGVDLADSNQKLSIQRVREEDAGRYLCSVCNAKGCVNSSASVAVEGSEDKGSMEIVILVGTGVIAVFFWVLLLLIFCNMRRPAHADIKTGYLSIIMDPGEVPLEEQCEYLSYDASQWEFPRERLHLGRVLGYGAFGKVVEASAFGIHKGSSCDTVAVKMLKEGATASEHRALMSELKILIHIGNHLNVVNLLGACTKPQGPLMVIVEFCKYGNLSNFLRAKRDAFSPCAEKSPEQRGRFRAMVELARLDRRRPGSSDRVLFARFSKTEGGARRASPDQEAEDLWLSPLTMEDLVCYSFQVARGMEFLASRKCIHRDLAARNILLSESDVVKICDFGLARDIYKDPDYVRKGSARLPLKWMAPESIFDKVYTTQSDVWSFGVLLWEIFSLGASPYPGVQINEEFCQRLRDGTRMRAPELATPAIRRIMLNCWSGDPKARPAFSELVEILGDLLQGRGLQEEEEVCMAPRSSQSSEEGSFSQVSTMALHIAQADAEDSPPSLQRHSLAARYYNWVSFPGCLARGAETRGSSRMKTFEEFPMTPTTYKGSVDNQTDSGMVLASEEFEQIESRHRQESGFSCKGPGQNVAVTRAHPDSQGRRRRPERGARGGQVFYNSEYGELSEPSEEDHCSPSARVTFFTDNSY
# Chain of Serine/threonine-protein kinase Nek6 (Homo sapiens) (Q9HC98 whole entry): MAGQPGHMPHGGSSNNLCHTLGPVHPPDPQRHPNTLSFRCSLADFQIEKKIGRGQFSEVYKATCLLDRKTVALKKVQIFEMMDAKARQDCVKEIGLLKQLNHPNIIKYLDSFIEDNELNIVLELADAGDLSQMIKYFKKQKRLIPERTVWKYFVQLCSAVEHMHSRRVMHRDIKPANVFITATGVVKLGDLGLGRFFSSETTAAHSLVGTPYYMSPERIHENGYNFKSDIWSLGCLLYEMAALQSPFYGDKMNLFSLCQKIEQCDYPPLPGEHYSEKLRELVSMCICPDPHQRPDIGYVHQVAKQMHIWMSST
# Chain of Serine/threonine-protein kinase Nek7 (Homo sapiens) (Q8TDX7 whole entry, looked up): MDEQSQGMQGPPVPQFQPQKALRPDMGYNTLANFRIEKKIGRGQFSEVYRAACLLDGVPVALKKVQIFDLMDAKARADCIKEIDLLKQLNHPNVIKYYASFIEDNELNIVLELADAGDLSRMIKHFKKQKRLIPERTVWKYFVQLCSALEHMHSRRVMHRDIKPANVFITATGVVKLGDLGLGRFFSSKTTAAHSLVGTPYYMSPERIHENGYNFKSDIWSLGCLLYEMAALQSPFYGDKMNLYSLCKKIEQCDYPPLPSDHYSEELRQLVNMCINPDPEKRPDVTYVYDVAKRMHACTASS
# Chain of Macrophage colony-stimulating factor 1 receptor (Homo sapiens) (P07333 whole entry): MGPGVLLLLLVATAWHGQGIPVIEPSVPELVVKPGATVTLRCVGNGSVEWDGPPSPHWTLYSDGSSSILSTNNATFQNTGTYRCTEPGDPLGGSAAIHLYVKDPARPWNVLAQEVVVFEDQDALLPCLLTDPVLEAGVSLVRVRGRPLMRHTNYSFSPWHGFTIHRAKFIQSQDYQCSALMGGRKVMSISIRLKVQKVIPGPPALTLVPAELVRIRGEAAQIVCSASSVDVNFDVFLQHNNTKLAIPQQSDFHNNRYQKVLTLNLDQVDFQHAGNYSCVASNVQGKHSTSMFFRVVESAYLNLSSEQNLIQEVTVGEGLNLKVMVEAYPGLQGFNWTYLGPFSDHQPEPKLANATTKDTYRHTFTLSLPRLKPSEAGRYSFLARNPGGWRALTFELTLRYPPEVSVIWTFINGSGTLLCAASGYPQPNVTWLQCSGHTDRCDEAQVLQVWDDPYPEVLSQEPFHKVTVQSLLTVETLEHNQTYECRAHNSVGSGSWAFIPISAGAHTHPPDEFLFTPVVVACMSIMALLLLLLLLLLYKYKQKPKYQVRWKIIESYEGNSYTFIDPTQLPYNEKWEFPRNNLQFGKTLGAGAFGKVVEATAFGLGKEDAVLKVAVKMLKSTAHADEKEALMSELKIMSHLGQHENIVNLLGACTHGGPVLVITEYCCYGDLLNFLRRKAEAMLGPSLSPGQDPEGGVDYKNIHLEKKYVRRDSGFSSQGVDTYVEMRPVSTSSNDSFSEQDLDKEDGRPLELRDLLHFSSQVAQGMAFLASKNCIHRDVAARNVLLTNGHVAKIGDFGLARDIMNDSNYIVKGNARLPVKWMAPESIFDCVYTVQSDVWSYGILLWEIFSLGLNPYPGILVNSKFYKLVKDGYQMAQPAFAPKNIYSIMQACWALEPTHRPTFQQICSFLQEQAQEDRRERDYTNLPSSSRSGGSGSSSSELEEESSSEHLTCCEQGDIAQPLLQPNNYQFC
smiles,measurement,setting,value
O=C(Nc1n[nH]c2cc(-c3ccc(F)cc3)ccc12)C1CC1,inhibition,[1],3.59%
same,inhibition,[2],2.65%
same,inhibition,[3],1.94%
same,inhibition,[4],4.38%
same,inhibition,[5],4.67%
same,inhibition,[6],0.6%
same,inhibition,[7],2.6%
same,inhibition,[8],5.51%
same,inhibition,[9],3%
same,inhibition,[10],8.59%
same,inhibition,[11],6.43%
same,inhibition,[12],2.87%
same,inhibition,[13],1.93%
same,inhibition,[14],6.08%
same,inhibition,[15],1.98%
same,inhibition,[16],1.27%
same,inhibition,[17],1.78%
same,inhibition,[18],1.64%
same,inhibition,[19],1.6%
same,inhibition,[20],2.62%
